In the supplement of paper PMC11732987, “Enantioselective OTUD7B fragment discovery through chemoproteomics screening and high-throughput optimisation” (Communications Chemistry, 2025):

Experiments:
Test in all cases: log2 ratio of Biotin-Ahx-Ub-VS probe labelling (fragment/DMSO); higher = less target engagement (more negative = stronger competition), active = hit call of the paper (q ≤ 0.05, log2 ratio ≤ -1)
Conditions in all cases: compound concentration: 200 uM; treatment time: 3 h
ALG13 = biological target: T1, ALG13 (UniProt Q9NP73)
T1 sequence (whole entry): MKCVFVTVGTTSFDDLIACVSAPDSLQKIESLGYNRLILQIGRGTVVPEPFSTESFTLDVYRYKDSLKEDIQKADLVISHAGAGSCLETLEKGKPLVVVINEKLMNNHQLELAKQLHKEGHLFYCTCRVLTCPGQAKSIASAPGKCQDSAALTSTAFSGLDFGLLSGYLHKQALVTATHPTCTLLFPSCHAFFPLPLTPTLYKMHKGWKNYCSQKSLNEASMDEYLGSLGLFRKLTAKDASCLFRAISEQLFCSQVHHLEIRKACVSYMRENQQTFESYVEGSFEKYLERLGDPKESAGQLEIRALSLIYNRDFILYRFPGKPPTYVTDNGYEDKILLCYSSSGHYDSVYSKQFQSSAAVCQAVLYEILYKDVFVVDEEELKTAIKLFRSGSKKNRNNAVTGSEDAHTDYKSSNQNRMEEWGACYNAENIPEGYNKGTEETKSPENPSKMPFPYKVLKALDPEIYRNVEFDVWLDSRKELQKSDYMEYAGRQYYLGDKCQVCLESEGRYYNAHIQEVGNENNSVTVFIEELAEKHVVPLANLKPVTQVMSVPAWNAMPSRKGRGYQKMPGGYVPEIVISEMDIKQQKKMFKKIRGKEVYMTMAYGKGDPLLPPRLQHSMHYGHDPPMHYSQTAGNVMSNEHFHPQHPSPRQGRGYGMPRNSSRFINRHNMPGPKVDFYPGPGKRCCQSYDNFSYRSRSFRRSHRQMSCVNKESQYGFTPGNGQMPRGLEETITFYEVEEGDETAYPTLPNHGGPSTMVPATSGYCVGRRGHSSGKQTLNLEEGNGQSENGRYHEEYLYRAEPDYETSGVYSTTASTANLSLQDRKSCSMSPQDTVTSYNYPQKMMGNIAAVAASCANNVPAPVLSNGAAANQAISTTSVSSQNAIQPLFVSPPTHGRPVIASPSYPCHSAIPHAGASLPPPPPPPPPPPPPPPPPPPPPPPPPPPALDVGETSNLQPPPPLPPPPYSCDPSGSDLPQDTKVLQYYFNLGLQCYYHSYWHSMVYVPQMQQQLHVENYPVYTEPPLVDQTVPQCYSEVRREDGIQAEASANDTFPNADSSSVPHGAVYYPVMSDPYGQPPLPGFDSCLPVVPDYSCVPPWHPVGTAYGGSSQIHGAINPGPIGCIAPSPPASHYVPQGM
Procedure, shortened: (§1)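 Values give the average log2 ratio of fragment to vehicle, assessed by unpaired t-test on global-median-normalised Spectronaut label-free quantities. Proteins needed ≥2 unique peptides. HEK293T lysate (495 µg per sample) was treated in triplicate with fragment at 200 µM or vehicle for 3 h and then with Biotin-Ahx-Ub-VS at 0.5 µM final for 1 h. Labelled DUBs were NeutrAvidin-enriched, digested and run by diaPASEF LC-MS/MS.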

ATXN3 = ATXN3 (UniProt P54252)
Procedure, shortened: as §1

BAP1 = biological target: T2, BAP1 (UniProt Q92560)
T2 sequence (whole entry): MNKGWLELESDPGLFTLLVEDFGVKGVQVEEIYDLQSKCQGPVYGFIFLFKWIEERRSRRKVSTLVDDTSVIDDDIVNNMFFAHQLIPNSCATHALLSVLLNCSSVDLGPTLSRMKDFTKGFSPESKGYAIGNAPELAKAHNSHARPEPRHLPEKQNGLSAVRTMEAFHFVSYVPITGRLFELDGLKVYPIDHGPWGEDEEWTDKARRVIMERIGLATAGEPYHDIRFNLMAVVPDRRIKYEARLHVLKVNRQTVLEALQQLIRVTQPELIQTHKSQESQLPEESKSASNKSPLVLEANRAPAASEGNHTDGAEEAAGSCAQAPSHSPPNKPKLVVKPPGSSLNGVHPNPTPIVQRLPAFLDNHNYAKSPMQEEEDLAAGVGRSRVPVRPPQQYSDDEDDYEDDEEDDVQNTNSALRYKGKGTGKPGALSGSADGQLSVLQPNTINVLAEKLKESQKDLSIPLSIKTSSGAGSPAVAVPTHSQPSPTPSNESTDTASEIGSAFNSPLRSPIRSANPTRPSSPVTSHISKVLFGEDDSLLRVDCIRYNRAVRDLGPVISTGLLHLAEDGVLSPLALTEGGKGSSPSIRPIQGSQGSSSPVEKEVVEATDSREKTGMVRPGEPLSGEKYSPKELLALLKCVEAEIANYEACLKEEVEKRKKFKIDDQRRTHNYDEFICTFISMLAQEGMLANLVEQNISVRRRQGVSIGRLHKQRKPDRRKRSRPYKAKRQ
Procedure, shortened: as §1

EIF3F = EIF3F (UniProt O00303)
Procedure, shortened: as §1

EIF3H = EIF3H (UniProt O15372)
Procedure, shortened: as §1

FAM105A = biological target: T3, FAM105A (UniProt Q9NUU6)
T3 sequence (whole entry): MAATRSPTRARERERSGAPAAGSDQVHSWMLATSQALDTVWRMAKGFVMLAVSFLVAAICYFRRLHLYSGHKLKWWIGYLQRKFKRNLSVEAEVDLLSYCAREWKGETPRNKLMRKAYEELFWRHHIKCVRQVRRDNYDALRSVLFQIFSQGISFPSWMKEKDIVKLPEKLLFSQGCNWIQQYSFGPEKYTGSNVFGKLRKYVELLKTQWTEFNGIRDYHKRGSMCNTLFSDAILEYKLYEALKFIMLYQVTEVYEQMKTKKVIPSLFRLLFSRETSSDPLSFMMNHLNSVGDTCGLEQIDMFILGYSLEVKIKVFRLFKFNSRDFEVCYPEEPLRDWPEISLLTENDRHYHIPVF
Procedure, shortened: as §1

OTUB1 = OTUB1 (UniProt Q96FW1)
Procedure, shortened: as §1

OTUD4 = biological target: T4, OTUD4 (UniProt Q01804)
T4 sequence (whole entry): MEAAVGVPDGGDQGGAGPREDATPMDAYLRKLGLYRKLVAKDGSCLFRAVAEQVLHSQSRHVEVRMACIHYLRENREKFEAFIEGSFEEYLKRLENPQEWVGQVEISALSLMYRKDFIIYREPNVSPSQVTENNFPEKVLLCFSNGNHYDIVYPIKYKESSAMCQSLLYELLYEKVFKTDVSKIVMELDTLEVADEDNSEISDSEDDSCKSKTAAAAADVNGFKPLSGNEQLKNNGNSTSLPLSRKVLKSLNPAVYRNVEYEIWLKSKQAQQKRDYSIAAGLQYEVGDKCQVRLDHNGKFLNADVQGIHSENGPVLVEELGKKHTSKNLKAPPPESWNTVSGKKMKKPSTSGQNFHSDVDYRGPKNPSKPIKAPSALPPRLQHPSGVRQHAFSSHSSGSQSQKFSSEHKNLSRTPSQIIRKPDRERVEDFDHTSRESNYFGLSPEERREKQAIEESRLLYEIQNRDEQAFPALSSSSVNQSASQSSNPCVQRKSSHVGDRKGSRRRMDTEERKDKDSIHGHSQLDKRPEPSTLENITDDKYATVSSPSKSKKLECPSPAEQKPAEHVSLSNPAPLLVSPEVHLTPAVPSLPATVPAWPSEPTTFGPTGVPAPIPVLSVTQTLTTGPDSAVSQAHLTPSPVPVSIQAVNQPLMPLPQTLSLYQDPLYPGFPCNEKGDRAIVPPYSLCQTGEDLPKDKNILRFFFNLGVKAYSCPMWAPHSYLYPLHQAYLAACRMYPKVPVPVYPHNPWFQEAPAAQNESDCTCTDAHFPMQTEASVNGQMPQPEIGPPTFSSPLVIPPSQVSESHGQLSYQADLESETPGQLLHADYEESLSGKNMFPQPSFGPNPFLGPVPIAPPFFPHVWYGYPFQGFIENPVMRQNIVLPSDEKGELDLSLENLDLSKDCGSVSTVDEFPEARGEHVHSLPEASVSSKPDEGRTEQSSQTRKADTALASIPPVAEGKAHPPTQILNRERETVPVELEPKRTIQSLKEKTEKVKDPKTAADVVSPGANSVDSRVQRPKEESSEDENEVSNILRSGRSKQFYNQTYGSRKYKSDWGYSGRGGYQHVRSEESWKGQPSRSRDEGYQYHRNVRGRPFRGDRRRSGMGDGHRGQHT
Procedure, shortened: as §1

OTUD5 = biological target: T5, OTUD5 (UniProt Q96G74)
T5 sequence (whole entry): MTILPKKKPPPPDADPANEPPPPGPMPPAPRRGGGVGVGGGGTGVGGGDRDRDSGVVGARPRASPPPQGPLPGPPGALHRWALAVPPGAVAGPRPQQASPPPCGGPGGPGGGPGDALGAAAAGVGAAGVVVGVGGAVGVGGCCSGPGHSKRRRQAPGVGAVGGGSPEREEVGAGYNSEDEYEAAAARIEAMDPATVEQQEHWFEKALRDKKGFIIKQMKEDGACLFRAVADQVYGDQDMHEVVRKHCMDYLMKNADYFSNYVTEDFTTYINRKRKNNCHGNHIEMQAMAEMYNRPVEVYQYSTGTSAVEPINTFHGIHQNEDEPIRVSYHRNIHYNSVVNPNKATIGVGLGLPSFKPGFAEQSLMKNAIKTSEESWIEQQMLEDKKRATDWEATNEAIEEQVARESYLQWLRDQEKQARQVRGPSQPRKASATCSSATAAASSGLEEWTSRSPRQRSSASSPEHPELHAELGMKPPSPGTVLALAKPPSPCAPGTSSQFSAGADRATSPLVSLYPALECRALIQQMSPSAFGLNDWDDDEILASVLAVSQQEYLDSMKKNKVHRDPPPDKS
Procedure, shortened: as §1

Measured: log2 ratio of Biotin-Ahx-Ub-VS probe labelling

Sequence of OTUB1 (Q96FW1 whole entry): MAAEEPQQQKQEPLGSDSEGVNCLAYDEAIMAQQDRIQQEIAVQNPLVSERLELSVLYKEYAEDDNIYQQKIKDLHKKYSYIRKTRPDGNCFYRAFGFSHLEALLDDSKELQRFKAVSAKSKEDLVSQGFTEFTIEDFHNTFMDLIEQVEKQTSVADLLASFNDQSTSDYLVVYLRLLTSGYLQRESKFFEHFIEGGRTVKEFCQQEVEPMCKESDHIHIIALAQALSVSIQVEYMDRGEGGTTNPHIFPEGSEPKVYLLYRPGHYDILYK
Sequence of EIF3H (O15372 whole entry): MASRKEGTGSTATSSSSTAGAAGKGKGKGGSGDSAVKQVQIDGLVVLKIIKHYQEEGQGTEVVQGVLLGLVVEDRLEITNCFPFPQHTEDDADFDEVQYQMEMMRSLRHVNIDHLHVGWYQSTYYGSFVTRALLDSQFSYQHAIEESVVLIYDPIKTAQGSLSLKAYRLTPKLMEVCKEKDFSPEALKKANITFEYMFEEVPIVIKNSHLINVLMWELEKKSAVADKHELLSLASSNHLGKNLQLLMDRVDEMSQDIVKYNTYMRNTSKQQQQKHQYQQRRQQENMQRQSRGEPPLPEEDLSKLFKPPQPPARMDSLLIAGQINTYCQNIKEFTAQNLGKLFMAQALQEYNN
Sequence of EIF3F (O00303 whole entry): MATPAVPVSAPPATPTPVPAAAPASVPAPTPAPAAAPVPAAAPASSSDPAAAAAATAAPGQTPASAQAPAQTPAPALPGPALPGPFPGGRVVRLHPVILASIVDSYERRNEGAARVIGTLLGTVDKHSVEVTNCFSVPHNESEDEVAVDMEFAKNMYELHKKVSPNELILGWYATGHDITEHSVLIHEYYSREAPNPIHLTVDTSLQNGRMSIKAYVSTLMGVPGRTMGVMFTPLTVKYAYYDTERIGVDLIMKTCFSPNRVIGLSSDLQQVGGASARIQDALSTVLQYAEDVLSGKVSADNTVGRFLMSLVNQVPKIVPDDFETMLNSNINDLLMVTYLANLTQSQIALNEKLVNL
Sequence of ATXN3 (P54252 whole entry): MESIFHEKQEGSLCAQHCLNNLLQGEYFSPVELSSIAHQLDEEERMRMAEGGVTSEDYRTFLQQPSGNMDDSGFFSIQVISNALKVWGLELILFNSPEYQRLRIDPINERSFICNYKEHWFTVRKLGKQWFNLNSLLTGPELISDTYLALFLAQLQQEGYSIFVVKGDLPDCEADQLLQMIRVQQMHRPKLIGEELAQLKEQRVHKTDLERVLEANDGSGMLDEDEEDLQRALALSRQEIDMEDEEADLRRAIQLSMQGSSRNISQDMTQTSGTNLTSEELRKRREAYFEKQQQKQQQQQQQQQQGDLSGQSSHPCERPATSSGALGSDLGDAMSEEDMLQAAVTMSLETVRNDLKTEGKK

Cc1n[nH]c2c1CN(C(=O)CCl)CC2
active: OTUD5 -1.05
inactive: ALG13 0.0341 | ATXN3 -0.888 | BAP1 -1.1 | EIF3F -0.389 | EIF3H 0.366 | FAM105A 0.0256 | OTUB1 -0.0671 | OTUD4 -0.753
